Test results reported in PubChem BioAssay.

Each compound was assayed against Fibroblast growth factor 2 (Homo sapiens) (UniProt P09038) (assay: basic fibroblast growth factor binding to printed compounds – biochemical, small-molecule microarray, 635/667 nm fluorescence, primary screen (AID 1133)). Conditions: FGF2, fluorescence 635/667, higher = more signal.
Chain of Fibroblast growth factor 2 (Homo sapiens) (P09038 whole entry, looked up): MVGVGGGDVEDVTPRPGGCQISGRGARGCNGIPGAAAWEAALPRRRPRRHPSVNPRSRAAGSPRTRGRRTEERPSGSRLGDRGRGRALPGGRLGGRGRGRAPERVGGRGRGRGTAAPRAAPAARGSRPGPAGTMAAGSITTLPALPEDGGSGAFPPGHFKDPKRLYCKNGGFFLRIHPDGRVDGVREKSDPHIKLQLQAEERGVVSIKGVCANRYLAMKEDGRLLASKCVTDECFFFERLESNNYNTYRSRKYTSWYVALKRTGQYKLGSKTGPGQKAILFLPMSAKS

In order of rising composite z-score:
1. COC(=O)[C@@]1(Cc2ccc(F)cc2)[C@H]2c3cc(C(=O)N4CCCC4)n(CCCNc4ncc(C(F)(F)F)cc4Cl)c3C[C@H]2CN1C(=O)c1ccccc1  -0.903
2. C#C[C@H](O[Si](C#Cc1ccc(Oc2ccccc2)cc1)(C(C)C)C(C)C)c1ccccc1  0.137
3. COCCOC(=O)N1C(=O)[C@@]2(c3ccccc31)[C@H](c1ccccc1OCCO)N1[C@H](c3ccccc3)[C@H](c3ccccc3)OC(=O)[C@H]1[C@@H]2C(=O)N1CCN(c2ncccn2)CC1  0.385
4. C=CCC(OC(C)=O)[C@@H]1[C@@H](N(Cc2cc3ccccc3o2)C(=O)c2cccc3ccccc23)c2cc(OCCCO)ccc2N1C(=O)c1ccc(-c2ccccc2)cc1 (some centres undefined)  0.401
5. COCCOC(=O)N1C(=O)[C@@]2(c3ccccc31)[C@H](c1ccc(O)cc1)N1[C@H](c3ccccc3)[C@H](c3ccccc3)OC(=O)[C@H]1[C@@H]2C(=O)Nc1nc2ccccc2s1  0.408
6. NC(=O)NCC#Cc1ccc2c(c1)[C@]1(C(=O)N2)[C@H](C(=O)Nc2nc3ccccc3s2)[C@H]2C(=O)O[C@H](c3ccccc3)[C@H](c3ccccc3)N2[C@@H]1c1ccccc1OCCO  0.624
7. COCCCNC(=O)[C@@]1(C)c2ccccc2C(=O)N(C(C)C)[C@H]1c1ccc(CO)cc1  0.802
8. O=C1N[C@@H](Cc2ccccc2)C(=O)N2[C@@H]1C[C@@H](C(=O)O)[C@H]2c1cccc(OCCO)c1  1.43
9. CC(C)C[C@@H]1NC(=O)[C@@H]2C[C@H](C(=O)NCc3ccc(F)cc3)[C@H](c3cccc(OCCO)c3)N2C1=O  1.46
